Bioassay records deposited in PubChem by several laboratories.
MazF activator: activators of E. coli MazEF toxin-antitoxin RNase, primary screen, biochemical, fluorescence, uHTS | FAM/BHQ RNA-DNA oligo cleavage fluorescence, 5 h | hit rate 0.32% among 350,000 | AID 504720, 2011 | Endoribonuclease toxin MazF (Escherichia coli (strain K12)), P0AE70 | activation, % at 20 µM; in the data active = activation above about 50%
Target sequence (P0AE70 whole entry, looked up): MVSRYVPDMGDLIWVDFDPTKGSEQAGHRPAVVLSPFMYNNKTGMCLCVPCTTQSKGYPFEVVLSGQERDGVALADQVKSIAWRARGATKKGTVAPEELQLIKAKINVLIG
BH1578 lux ind: inducers of Vibrio cholerae quorum light production without autoinducers, primary screen, BH1578 luxS cqsA deficient, single point; AID 588436, 2011; hit rate 0.16% among 350,000; activation, % at 18.7 µM; V. cholerae BH1578 lux reporter, luminescence, 6 h; in the data active = activation mostly above about 9.7%, no sharp cut-off
PrPC surface inh: inhibitors of human cell surface prion protein PrPC, primary screen, cell-based, TR-FRET | hit rate 0.43% among 370,000 | AID 720596, 2013 | Major prion protein (Homo sapiens), P04156 | inhibition, % at 13.8 µM | TR-FRET read-out; in the data active = inhibition above about 24%; note: 0% = median of the test wells and 100% = reference compound wells
CCHF vOTU inh: CCHFV vOTU protease inhibitors, primary screen, biochemical, Pep-AMC substrate, fluorescence; inhibition, % at 11.5 µM; hit rate 0.55% among 370,000; Crimean-Congo hemorrhagic fever virus L polyprotein viral ovarian tumor (vOTU) protease …; in the data active = inhibition above about 30%; note: 0% = vehicle wells with enzyme and 100% = no enzyme wells
Y pestis TopoI: Yersinia pestis topoisomerase I inhibitors, primary screen, biochemical, cleavage product accumulation, plate reader, single point; DNA topoisomerase I (Yersinia pestis CO92); Y. pestis Topo-I cleavage product accumulation; activity, % at 10 µM; hit rate 0.064% among 360,000; AID 504884, 2011; in the data active = activity above about 50%, passing the limit was not always enough
VHR inh abs: VHR1 phosphatase inhibitors, primary screen, biochemical, absorbance, uHTS; recombinant VHR phosphatase, pNPP absorbance; hit rate 0.52% among 290,000; inhibition, % at 13.3 µM; Dual specificity protein phosphatase 3 (Homo sapiens), P51452; in the data active = inhibition above about 50%
Target sequence (P51452 whole entry, looked up): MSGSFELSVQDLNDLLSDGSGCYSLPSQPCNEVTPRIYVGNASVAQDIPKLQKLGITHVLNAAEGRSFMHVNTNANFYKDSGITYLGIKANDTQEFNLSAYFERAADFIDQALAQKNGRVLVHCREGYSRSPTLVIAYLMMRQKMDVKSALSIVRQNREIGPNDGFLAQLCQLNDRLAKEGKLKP
* = called active by the depositor; i = inactive; / = not tested or not shown; + = active, no number. An excerpt weighted towards active compounds, which were near 1.8% of everything screened.

SMILES	MazF activator	BH1578 lux ind	PrPC surface inh	CCHF vOTU inh	Y pestis TopoI	VHR inh abs
O=C(N/N=C/c1ccc(O)cc1)c1csc2ccccc12	1	18*	9	9	-5	16
CCCCC(NC(=O)Cc1c(C)c2cc3c4c(oc3c(C)c2oc1=O)CCCC4)C(=O)O (centres undefined)	-3	-2	7	-23	12	52*
c1ccc(CCc2ccncc2)cc1	8	0	-4	-9	-7	-12
CCCCCCC/C=N/Nc1nnc(Cc2ccccc2)c(=O)[nH]1	1	i	-2	-4	8	53*
Fc1ccccc1/C=N/Nc1nn[nH]n1	-6	0	5	2	1	16
Cc1cccc(CCNC(=O)C2CCC(=O)N(Cc3ccc(Cl)cc3)C2)n1 (centres undefined)	6	i	-7	-1	-2	12
CCOC(=O)N1CCN(C(=O)C[C@H]2C[C@@]3(C(=O)OC)C(=C[C@H](COCc4ccccc4)O[C@@H]3C)N(Cc3cccc4ccccc34)C2=O)CC1	/	/	0	3	/	/
COc1ccc(S[C@]2(C(=O)N3CCN(c4ncccn4)CC3)CC(=O)N(c3ccc(OC)cc3)[C@@H]2c2ccc(OC)cc2)cc1	/	/	-8	-2	/	/
C/C(CCc1ccccc1)=N\NC(=S)NCCc1ccccc1	-34	i	-4	-19	15	50*
Cc1ccc(N2C(=O)[C@@H]3[C@H](C2=O)[C@H]2C=C(C(=O)c4ccccc4)C=CN2[C@@H]3C(=O)c2ccc(Cl)cc2)cc1	-11	0	-5	2	-8	2
O=C(COc1ccc(Cl)cc1)NCc1nnc2c3ccccc3c(-c3ccccc3)nn12	1	-1	-2	-9	26	51*
CN(C)/C=N/NC(=O)C1Cc2c(ccc3ccccc23)O1 (centres undefined)	-5	-1	4	7	-1	-5
NS(=O)(=O)c1ccc(CNC(=O)COc2ccc3c4c(c(=O)oc3c2)CCCC4)cc1	165*	i	0	19	11	13
O=C(O)c1cc(N/N=C/c2ccc(N3CCOCC3)s2)ccc1Cl	12	0	-2	31*	3	-4
CCCN1C(=O)/C(=C/c2c(NCCCOC(C)C)nc3c(C)cccn3c2=O)SC1=S	436*	i	/	/	-4	29
COc1ccc(CNC(=O)c2cc3c(=O)n4ccccc4nc3n(Cc3cccnc3)c2=N)cc1	557*	4	-14	1	-2	20
CN(CCCCCCN(C)Cc1ccccc1O)Cc1ccccc1O	0	-1	-4	2	-1	52*
Cc1ccc(S(=O)(=O)Nc2ccc(C(=O)N3CCN(c4ccccc4O)CC3)cc2)cc1[N+](=O)[O-]	-4	0	1	-1	-11	/
O=C(CSCC(=O)Nc1ccccc1)N/N=C/c1c(O)ccc2ccccc12	86*	0	-4	-6	10	6
CCOC(=O)[C@@]12CN(C(=O)OC(C)(C)C)CC=C1N(Cc1ccc(OC)cc1)C(=O)[C@H]2CC(=O)N1CCCC1	/	/	-6	3	/	/
CCc1nnc(NC(=O)CSc2nc3cc4c(cc3cc2CC)OCCO4)s1	82*	4	-5	-11	4	-9
N#Cc1c(-c2ccc(Cl)cc2)c2c([nH]c1=O)-c1ccccc1OC2	-3	-1	-1	-109	-5	19
Cc1cc(C)nc(SCC(=O)N/N=C/c2cccn2-c2ccc(O)cc2)n1	-4	-6	-2	14	-3	-6
Cc1ccc2c(COC(=O)c3ccccc3Cl)cc(=O)oc2c1	8	0	6	-3	-2	16
CCc1ccc2nc(N3C(=O)C(O)=C(C(=O)c4ccco4)C3c3cccs3)sc2c1 (centres undefined)	79*	-1	/	/	-4	13
Cc1cc(C)n2nc(SCC(=O)N(CCC#N)c3ccc(F)cc3)nc2n1	-15	i	-2	8	-2	/
O=C(CSc1nc2cc(Cl)c(Cl)cc2[nH]1)c1ccc2c(c1)OCO2	51*	-1	3	5	-2	-6
CC(=O)c1c(C)[nH]c(C(=O)COc2cc(C)ccc2C(C)C)c1C	-6	-1	26*	-2	34	8
CC(C)c1nnc(NC(=O)CCCC(=O)O)s1	3	i	-1	-2	-3	10
